Assay outcomes from PubChem.
Most compounds without a hit are left out; they make up all but 9% or so of the library.
ALDH1A1 block – ALDH1A1 (human) enzyme inhibition; P00352; Potency, µM (top dose mostly 75.3 µM), for inactives: at the highest dose activity, negative = inhibition, most hits filed as inhibitors; Purified ALDH1A1, NADH fluorescence, propionaldehyde substrate; 7.3% of 220,000 active;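 further: potency means the concentration at half of the fitted maximal effect; plate controls were no enzyme wells and a reference inhibitor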
HPGD block – blocks human HPGD enzyme activity; Potency, µM, inactives show top-dose activity change, negative = inhibition, hits mostly inhibitors; P15428; purified HPGD, NADH fluorescence kinetic, PGE2 substrate; 4.3% of 150,000 active; AID 894; further: potency means the concentration at half of the fitted maximal effect
Target sequence (P15428 whole entry, looked up): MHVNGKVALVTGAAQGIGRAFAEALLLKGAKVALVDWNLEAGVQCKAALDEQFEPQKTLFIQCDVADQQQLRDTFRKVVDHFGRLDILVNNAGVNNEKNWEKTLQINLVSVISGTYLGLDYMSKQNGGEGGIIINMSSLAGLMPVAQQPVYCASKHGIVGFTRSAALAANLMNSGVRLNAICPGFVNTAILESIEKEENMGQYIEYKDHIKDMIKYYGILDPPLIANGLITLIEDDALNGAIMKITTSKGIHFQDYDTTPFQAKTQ
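NADH formation kinetics: reaction with 30 uM PGE2 and 1 mM NAD+ (final), 20 nM enzyme, Tris-HCl pH 8 with Tween 20, after 15 min compound preincubation at room temperature. Fluorescence change, last versus first of five reads.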
IMPase inh – membrane-permeable compound that blocks inositol monophosphatase; P97697; CHO-M1 cells, IP1 accumulation, HTRF TR-FRET ratio; inhibition (IP1 accumulation), % at 46.1 µM; 120,000 tested, under 10 active; AID 901; active means well fitted curve in the direction sought with a large enough effect in the signal ratio, not every such curve was filed as active; inconclusive means small, poorly fitted or top-dose-only effect, or a change in a side signal; inactive means no such curve, though single readings can be large or run the other way; the % refers to the signal ratio;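 further: cells stimulated with carbachol in lithium chloride buffer; plate controls were DMSO basal wells for no effect and reference inhibitor wells for full effect; higher means more IMPase inhibition seen as more IP1 and lower FRET ratio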
Target sequence (P97697 whole entry, looked up): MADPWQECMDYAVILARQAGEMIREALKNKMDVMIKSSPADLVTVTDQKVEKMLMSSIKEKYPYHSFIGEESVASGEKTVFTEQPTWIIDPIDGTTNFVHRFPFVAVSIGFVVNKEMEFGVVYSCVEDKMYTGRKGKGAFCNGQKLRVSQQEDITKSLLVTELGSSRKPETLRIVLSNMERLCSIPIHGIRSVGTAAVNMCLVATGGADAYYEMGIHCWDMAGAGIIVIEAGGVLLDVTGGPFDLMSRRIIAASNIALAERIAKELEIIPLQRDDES
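CHO-M1 cells (CHO stably expressing M1 receptor), compound up to 46 uM final, stimulated with carbachol (50 uM as added) in buffer with 50mM LiCl, pH 7.4, 30 min at 37C. Cytosolic IP1 read by TR-FRET; AC50 from Hill fits.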
* = called active by the depositor; ? = inconclusive; · = not tested or not shown; ! = not active in a repeat; [ ] = another dose, or the depositor's remark. Unless noted, the call rests on the fitted dose curve; in most records, active means well fitted inhibition curve with a large enough effect (not every such curve was filed as active); inconclusive means small, poorly fitted or top-dose-only effect, or another doubt; inactive means no such curve, though single readings can be large or run the other way. Unless noted, on the % scale 0 is the no-effect control and ±100 the full control effect.

SMILES | ALDH1A1 block | HPGD block | IMPase inh
O=C(COC(=O)[C@H](Cc1ccccc1)NC(=O)c1cccs1)NC1CC1 | ? | -4.4% | -0.7
Cc1c(C(=O)OCC2CCCCC2)[nH]c2c1C(=O)CC(c1ccccc1Cl)C2 (centres undefined) | · | · | 5.3
COC(=O)N1[C@H](Cc2ccccc2)C=C[C@]1(C)C(=O)NCc1ccc(N(C)C)cc1 | ? | -8.0% | ·
COC(=O)c1c(NC(=O)C2COc3ccccc3O2)sc2c1CCN(C(C)=O)C2 (centres undefined) | 31.6µM* | ? | ·
COc1cc(NC(=S)Nc2cccnc2)cc(OC)c1 | 31.6µM* | 28.2µM* | 9.9
Cc1ccccc1CS(=O)(=O)c1cnc2ccccc2n1 | -1.4% | -12.9% | -3.0
O=C(Nc1ccc(N2CCN(C(=O)c3cccs3)CC2)c(Cl)c1)c1ccco1 | 28.2µM* | -5.2% | -0.6
CC(Cc1n[nH]c(=S)o1)c1ccccc1 (centres undefined) | 17.8µM* | · | ·
CCc1n[nH]c(=S)n1/N=C/c1ccc(N(C)c2ccccc2)cc1 | -4.6% | · | ·
COC(=O)CSc1nc(NCC(C)C)nc(N2CCOCC2)n1 | 10.6% | 5.4% | 4.8
COc1cc(C2c3[nH]c4ccccc4c3CC3C(=O)N4C(Cc5c([nH]c6ccccc56)C4c4cc(OC)c(OC)c(OC)c4)C(=O)N32)cc(OC)c1OC (centres undefined) | 0.9%[13.5 µM] | · | ·
S=C(c1ccc(-c2ccc(Cl)cc2Cl)o1)N1CCCC1 | 3.98µM* | · | ·
Cc1ccccc1-n1nnnc1SCC(=O)Nc1ccc(S(=O)(=O)N2CCCC2)cc1 | 3.98µM* | -3.9% | 1.4
COc1ccc(NC(=S)NNS(=O)(=O)c2ccc3ccccc3c2)c(OC)c1 | 22.4µM* | · | ·
COc1ccccc1NC(=O)CN1CCN(c2ccccn2)CC1 | ? | -15.7% | 11.5
CS(=O)(=O)N1CCN(C(=O)Cc2ccccc2Cl)CC1 | 9.8% | · | ·
C=C(C(C)=O)C(O)c1ccc2ccccc2c1 (centres undefined) | -6.5% | -1.1% | ·
CC(C)Cn1c(-c2cc([N+](=O)[O-])ccc2Cl)nc2c1c(=O)[nH]c(=O)n2Cc1ccccc1 | ? | -28.2% | 18.1
CCn1c(O)c(N=NC(=O)CNc2ccc(C)cc2)c2ccccc21 | -15.8% | -5.3% | ·
Cc1cc(C(=O)CSc2nc3ccccc3[nH]2)c(C)n1CC1CCCO1 (centres undefined) | ? | 15.8µM* | 14.6
CN(C)c1ccc(/C=C/C(=O)c2cccc(Br)c2)cc1 | 7.08µM* | -28.6% | -4.2
Nc1nnc(-c2cccc([N+](=O)[O-])c2)s1 | 3.3% | · | ·
Cc1cccc(/C=N/NC(=O)Cn2nnnc2N)n1 | 2.1% | · | ·
COc1ccc(NC(=O)N(CCN2CCCC2)Cc2cc3cc(OC)c(OC)cc3[nH]c2=O)cc1 | -10.7% | -17.7% | 6.0
Cc1cc(C(=O)Nc2nc3c(s2)CCCC3)no1 | 11.2µM* | -17.6% | 3.5
SMILES | ALDH1A1 block | HPGD block | IMPase inh
COCCCNC(=S)Nc1ccc(N2CCCCC2)cc1 | -11.9% | · | ·
COc1ccc2ccccc2c1-c1c(OC)ccc2ccccc12 | 8.6% | 0.7% | ·
Cc1ccc(C(=O)n2cnnc2N)cc1 | 5.3% | -6.7% | -0.8
C=C1c2cccc(OC)c2O[C@H](C(=O)OCC)[C@@H]1CCC(C)C | ? | -27.9% | ·
Cc1cc(OCC(=O)N2CCCCCC2)ccc1[N+](=O)[O-] | -11.2% | -6.1% | ·
OCCC1CN(Cc2cnc(N3CCOCC3)s2)CCN1C1CCCC1 (centres undefined) | 6.0% | · | ·
Nc1nc(NCCO)nc(NCC2CCCO2)c1[N+](=O)[O-] (centres undefined) | -4.6% | -8.8% | ·
COc1cc(NC(=O)C2CCCN(c3ncccn3)C2)cc(OC)c1 (centres undefined) | 2.4% | ? | ·
Cc1ccn2cc(CNC(=O)c3ccc(Br)o3)nc2c1 | 0.5% | 15.8µM* | 0.0
COc1ccc(C/C(N)=N/OC(C)=O)cc1OC | 9.6% | -0.2% | ·
Cc1csc(NS(=O)(=O)c2cccc([N+](=O)[O-])c2)n1 | 2.3% | · | ·
C[C@H](CCC(=O)O)[C@H]1CC[C@]2(C)[C@@H]3C(=O)C[C@H]4C(C)(C)[C@@H](O)CC[C@]4(C)[C@H]3C(=O)C[C@@]12C | 0.6%[13.5 µM] | -5.7% | ·
CCOc1ncccc1C(=O)OCc1c(Cl)cccc1Cl | 10.5% | -5.1% | ·
CN(C)/C=C1\NC(=S)N(c2ccc(Cl)cc2)C1=O | 20µM* | · | ·
Fc1ccc(C(NCCc2ccccc2)c2nnc(-c3ccccc3Cl)o2)cc1 (centres undefined) | · | · | 6.8
COc1cc(/C=C2\SC(=Nc3ccc(O)cc3)NC2=O)cc(OC)c1O | 5.4% | · | ·
CCN(CC(=O)Nc1c(F)cccc1F)C(=O)Cc1ccccc1 | -0.1% | · | ·
COc1ccc(-c2cc(C(F)(F)F)nc(SCCC(=O)Nc3c(C)cccc3C)n2)cc1 | · | · | 4.9
CCOc1cc(NC(=S)NCCOC)c(OCC)cc1NC(=O)c1ccco1 | -4.2% | · | ·
Cc1cc(C(=O)COC(=O)c2cccn2C)c(C)n1Cc1ccco1 | 25.1µM* | · | ·
Cc1ccc(C(=O)NCC(=O)N/N=C/c2cccs2)cc1[N+](=O)[O-] | 11.6% | · | ·
CC1CC(C)(C)CC2(C1)NC(=O)N(CC(=O)NC1CCCc3ccccc31)C2=O (centres undefined) | 9.1% | -1.4% | ·
CCOc1ccc(C(=O)O)cn1 | 14.6% | · | ·
O=C(Oc1ccc(-c2ccccc2)cc1)N1CCCCC1 | -0.1% | -27.5% | 18.7
Cc1ccccc1-n1c(Cc2cccs2)n[nH]c1=S | ? | ? | 3.2
SMILES | ALDH1A1 block | HPGD block | IMPase inh
CCOC(=O)CSc1nnc(CNc2cccc(Cl)c2)n1-c1ccccc1 | ? | 3.1% | ?
O=C(NNC(=O)c1ccccn1)c1cccc([N+](=O)[O-])c1 | 8.7% | · | ·
O=C1C[C@@H](O)[C@@H](O)[C@H]2[C@@H]3C(=O)N(C4CCCCC4)C(=O)[C@@H]3CC[C@H]12 | -13.5%[13.5 µM] | · | ·
CC(=O)OC[C@@H]1O[C@H](C/C=N\OC[C@@H](O)[C@H]2O[C@H]3OC(C)(C)O[C@H]3[C@@H]2O)C=C[C@@H]1OC(C)=O | 6.3%[13.5 µM] | · | ·
CC(C)CNS(=O)(=O)c1ccc(CCC(=O)N2CCC(C(N)=O)CC2)cc1 | -7.6% | · | ·
O=C(CNC(=S)N(Cc1ccccc1F)C1CCCCC1)NCCN1CCOCC1 | 1.89µM* | · | ·
Cc1cccc(N2C(=O)c3cccc4c(N(C)CCO)ccc(c34)C2=O)c1 | ? | ? | 10.5
COc1ccc2c(c1)C(=O)[C@H](OC(=O)N[C@H]1CCCc3ccccc31)[C@@H](c1ccc(OC)c(Br)c1)O2 | ? | -10.4% | ·
O=C(O)c1cc(O)c2c(c1)C(=O)c1cc(O)cc(O)c1C2=O | 25.1µM* | 14.1µM* | ·
O=C(Nc1ccccc1Cl)c1cc(S(=O)(=O)N2CCCC(C(=O)O)C2)ccc1F (centres undefined) | 22.4µM* | -23.4% | 8.9
COc1ccc(Br)cc1CN(C)CC(=O)Nc1c(Cl)ccc(C)c1Cl | 3.1% | · | -1.4
COc1cc(C(=O)O/N=C2\C=CC(=O)C(C)=C2)cc(OC)c1OC | 14.1µM* | -14.8% | 13.6
CCC(=O)c1ccc(N2CCCCCC2)c(F)c1 | ? | 15.8µM* | -2.8
O=[N+]([O-])c1nn(-c2ccc3c(c2)OCCO3)n(O)c1=NCc1ccc(F)cc1 | -1.4% | 20µM* | ·
Cn1c(=O)c2c(nc(N3CCOCC3)n2Cc2ccccc2)n(C)c1=O | · | · | 1.3
CC1CCCC(NC(=O)C2CCN(S(=O)(=O)N3CCCCCC3)CC2)C1C (centres undefined) | ? | -10.1% | ·
CN(C)c1ccc(N/C=C/C(=O)c2ccco2)cc1 | 28.2µM* | 35.5µM* | 32.0
